Consider 54 molecules from PMC4336329 (PLoS ONE, 2015).

In all, about 310,000 compounds went through this assay and about 2,200 (0.71%) showed an effect of 50% or more. The effect is printed as a negative number. What follows is part of a selection rich in strong results, with near analogues and random picks from the rest.

Chain of human ether-à-go-go-related gene (hERG) potassium channel (Q12809 whole entry, looked up): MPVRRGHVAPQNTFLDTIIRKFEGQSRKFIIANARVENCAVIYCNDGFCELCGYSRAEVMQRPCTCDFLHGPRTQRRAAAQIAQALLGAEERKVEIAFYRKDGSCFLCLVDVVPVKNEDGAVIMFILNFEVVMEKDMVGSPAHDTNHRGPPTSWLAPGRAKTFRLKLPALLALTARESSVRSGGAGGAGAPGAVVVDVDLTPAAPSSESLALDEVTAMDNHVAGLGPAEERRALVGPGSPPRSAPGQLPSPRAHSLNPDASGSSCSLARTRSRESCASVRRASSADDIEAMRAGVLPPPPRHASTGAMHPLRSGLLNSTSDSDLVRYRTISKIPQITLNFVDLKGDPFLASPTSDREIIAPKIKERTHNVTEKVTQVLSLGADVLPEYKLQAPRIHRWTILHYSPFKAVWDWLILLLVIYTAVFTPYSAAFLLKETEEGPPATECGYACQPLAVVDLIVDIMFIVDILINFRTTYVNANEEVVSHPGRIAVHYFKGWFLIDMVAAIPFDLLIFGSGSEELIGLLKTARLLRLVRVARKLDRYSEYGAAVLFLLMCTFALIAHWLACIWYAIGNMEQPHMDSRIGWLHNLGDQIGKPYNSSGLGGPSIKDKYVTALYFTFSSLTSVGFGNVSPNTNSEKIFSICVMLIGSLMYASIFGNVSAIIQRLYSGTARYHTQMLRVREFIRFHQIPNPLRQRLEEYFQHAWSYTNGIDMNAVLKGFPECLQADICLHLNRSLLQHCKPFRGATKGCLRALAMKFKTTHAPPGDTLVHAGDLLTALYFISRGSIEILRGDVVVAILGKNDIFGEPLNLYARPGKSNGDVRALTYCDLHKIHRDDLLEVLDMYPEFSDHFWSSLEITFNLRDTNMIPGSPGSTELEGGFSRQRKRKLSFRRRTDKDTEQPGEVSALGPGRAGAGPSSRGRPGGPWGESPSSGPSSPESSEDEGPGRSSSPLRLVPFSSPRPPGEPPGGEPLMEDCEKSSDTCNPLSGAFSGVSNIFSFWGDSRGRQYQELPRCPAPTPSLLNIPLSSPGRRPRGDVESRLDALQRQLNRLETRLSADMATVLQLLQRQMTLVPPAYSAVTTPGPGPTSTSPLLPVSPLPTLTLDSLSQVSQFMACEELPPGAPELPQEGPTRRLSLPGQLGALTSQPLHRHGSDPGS

The assay has as its target human ether-à-go-go-related gene (hERG) potassium channel (human, UniProt Q12809). Nature of the assay: primary screen, population patch clamp on CHO cells stably expressing hERG; higher = less effect of the substance.
For the molecule `Cc1cc(N2CCN(S(=O)(=O)c3ccc(Cl)c(Cl)c3)CC2)c2ccccc2n1`, the “hERG current change (%, negative = inhibition) at 1uM” value is 4.58%.
Take `Cc1ccccc1-c1noc(CCC(=O)NCCc2ccccc2)n1`: the “hERG current change (%, negative = inhibition) at 1uM” value is listed as 10.4%.
Then `O=C(OCc1nnc(-c2ccc(Br)cc2)o1)c1ccco1`, with -3.17%; and `CCN1CCN(CC(O)COC(c2ccccc2)c2ccccc2)CC1` (stereo not drawn), with 7.15%; and `O=C(CNCc1cccc2ccccc12)Nc1ccccc1[N+](=O)[O-]`, with 1.68%.
For `Cc1ccc(/C=C2/SC(=Nc3ccc(F)cc3)NC2=O)s1`, the “hERG current change (%, negative = inhibition) at 1uM” value is reported as 13%.
The value for `COC(=O)c1cc(S(=O)(=O)NCC2CCN(Cc3cc(C)ccc3C)CC2)c[nH]1` was 2.48%; that for `Cn1cc(CN2CCC(C(=O)Nc3cccc(-c4cccc(F)c4)c3)CC2)cn1` was -37.9%.
Then `O=C(OCCN(CCOC(=O)c1ccncc1)S(=O)(=O)c1cccs1)c1ccncc1`, with -51.5%; and `O=C(Nc1ccc(Cl)c(Cl)c1)N(CCCN1CCOCC1)Cc1cccs1`, with -41.8%.
Then `O=C(CO/N=C/c1ccc(OC(F)F)cc1)NCc1ccc(F)cc1`, with -52%; and `COc1ccc(C2C(C(=O)NCc3ccccc3)=C(C)Nc3ncnn32)cc1OC` (stereo not drawn), with 13.9%; and `O=C(CN1C(=O)c2cccnc2Oc2ccc(Cl)cc21)Nc1ccc(F)cc1`, with 14.1%.
In the case of `COc1cccc(CC2(CO)CCN(Cc3cccn3-c3cccnc3)CC2)c1`, the “hERG current change (%, negative = inhibition) at 1uM” value was -6.04%.
Then `Cc1cc(NC(=O)NCc2ccccc2)c(=O)n(Cc2ccccc2F)c1`, with 7.05%; and `Clc1ccc(Oc2ncnc3oc(-c4ccccc4)cc23)cc1`, with 6.4%.
As for `Cc1c(CC(=O)N2C[C@H]3C[C@@H](C2)c2cccc(=O)n2C3)c(=O)oc2cc3occ(C(C)(C)C)c3cc12`, the “hERG current change (%, negative = inhibition) at 1uM” value is listed as -56.8%.
Then `CC1CCN(S(=O)(=O)c2ccc3c(c2)n(C)c(=O)n3C)CC1`, with 0.216%; and `Cc1cnc(C(=O)OCC(=O)Nc2cc(S(=O)(=O)N3CCCCC3)ccc2Cl)cn1`, with 19.4%.
In the case of `CC(C)C(NC(=O)c1ccccc1)c1nnc(SCC(=O)Nc2nccs2)n1C` (stereo not drawn), the “hERG current change (%, negative = inhibition) at 1uM” value worked out at 15.7%.
Then `CN1CCN(c2nc(-c3ccc(Cl)cc3Cl)nc3ccccc23)CC1`, with -58.1%; and `C=CCn1c(SCC(=O)N(CC)C2CCS(=O)(=O)C2)nc2cc(C(=O)O)ccc2c1=O` (stereo not drawn), with 16.4%.
Then `Cc1ccc(C(=O)Nc2cccc(C(=O)N3CCOCC3)c2)cc1`, with 3.75%.
Then `CC(C)OCCCn1c(=N)c(C(N)=S)cc2c(=O)n3ccccc3nc21`, with -74.5%; and `CCN(CC)c1ccc(C(=O)c2ccccc2C(=O)O)c(O)c1`, with 11.7%; and `CCOCC(=O)Nc1c(C(=O)N2CCN(c3ncccn3)CC2)oc2ccccc12`, with 5.42%.
For `COc1ccc(NC(=O)[C@@H](NC(=O)N2C[C@H]3C[C@@H](C2)c2cccc(=O)n2C3)C(C)C)cc1`, the “hERG current change (%, negative = inhibition) at 1uM” value amounted to 8.5%.
Take `Nc1nc(CN2CCc3ccccc3C2)nc(Nc2ccccc2)n1`: the “hERG current change (%, negative = inhibition) at 1uM” value was found to be -10.8%.
The value for `CCCCCCCNC(=O)C1(CC2CC(c3cccc(Br)c3)=NO2)CCN(C(=O)CCCCCBr)CC1` (stereo not drawn) was -72%; that for `COc1ccc(C(=O)NC2CC2)cc1OC1CCN(C/C=C/c2ccccc2)CC1` was -84.3%; that for `Cc1ccc(C2CCN(C(=O)Nc3ccccc3)C2)cc1` (stereo not drawn) was 11.5%.
Then `Cc1ccc(S(=O)(=O)NCC2COc3ccccc3O2)cc1` (stereo not drawn), with 6.71%; and `O=C(O)c1cc(NC(=O)c2ccc3c(c2)C(=O)N(Cc2ccccc2)C3=O)cc(C(=O)O)c1`, with 11.7%; and `CCCCN(C(=O)c1cc(OC)c(OC)c(OC)c1)C1=CC2CCC(C1)N2C.Cl` (stereo not drawn), with 8.68%.
Regarding `O=C(O)C(=O)O.OC(COCc1ccc(Cl)cc1)CN1CC=C(c2ccccc2)CC1` (stereo not drawn), the “hERG current change (%, negative = inhibition) at 1uM” value was -84.2%.
Then `COc1ccccc1C(=O)Nc1ccnn1C1CCN(Cc2cnn(C)c2C)CC1`, with -28.8%; and `COc1cc(Nc2c3c(nc4ccccc24)CCC3)cc(OC)c1OC`, with -19.4%; and `COc1ccc(-c2nsc(SCC(=O)Nc3cc(C)on3)n2)cc1`, with 11.9%.
On to `Cc1ccc(-c2nn3nnnc3c3ccccc23)cc1C`, for which the “hERG current change (%, negative = inhibition) at 1uM” value worked out at -5.22%.
Then `CCOC(=O)C1(CCOc2ccccc2)CCN(Cc2cccc(O)c2)CC1`, with -28.7%; and `CCOC(=O)C1(CCCc2ccccc2)CCN(C(=O)CSC)CC1`, with 3.88%; and `Br.COc1ccccc1NS(=O)(=O)c1cc(N2Cc3ccccc3C2=N)ccc1N1CCOCC1`, with -61.2%.
Then `C(=N\n1cnnc1)/c1cccs1`, with 5.5%; and `CCN(CC)CCN1C(=O)c2ccccc2NC1c1ccc(Br)cc1` (stereo not drawn), with -82.8%.
Then `Cc1cc2cc(C(c3nnnn3Cc3ccco3)N3CCCCC3)c(=O)[nH]c2cc1C` (stereo not drawn), with 6.29%; and `COc1ccc(C(=O)NC2CCCc3ccccc32)cc1OC1CCN(C(C)=O)CC1` (stereo not drawn), with 3.31%; and `Cc1ccc(-c2cc(C(=O)Nc3ccc(S(=O)(=O)Nc4onc(C)c4C)cc3)[nH]n2)c(O)c1`, with -1.84%.
Consider `O=C(CN1C(=O)CSc2ccccc21)N1CCc2ccccc21`, for which the “hERG current change (%, negative = inhibition) at 1uM” value is recorded as 9.93%.
The value for `OCC[N+]12CCC(CC1)C(C(O)(c1ccccc1)c1ccccc1)C2` (stereo not drawn) was 15.2%; that for `O=C(NCCN1CCOCC1)c1ccc(CS(=O)(=O)c2ccc(Br)cc2)o1` was -0.189%.
Then `CCOC(=O)C1(Cc2cccc(OC)c2)CCN(Cc2cnc(C)s2)CC1`, with 11%.
The value for `O=C1N(Cc2cccc(Cl)c2)C[C@@H]2C[C@@H](c3cccn3-c3cccnc3)N3CCC[C@@]123` was 3.63%.
Consider `Cc1ccc2sc(NNC(=O)C3COc4ccccc4O3)nc2c1C` (stereo not drawn), for which the “hERG current change (%, negative = inhibition) at 1uM” value was 9.9%.
Then `Cc1ccc(-n2cccn2)c(CN2CCCC(C(=O)c3ccc4c(c3)OCO4)C2)c1` (stereo not drawn), with -83.5%.
